SMARCA2 act = SMARCA2 (BRM) function activators, primary screen, cell-based, luminescence, high throughput; AID 652017, 2013; MG213 cells, MMTV-luciferase reporter, dexamethasone, overnight; 1% of 370,000 active; activation, % at 9.1 µM; in the data active = activation above about 7.8%;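 also: 0% = vehicle wells and 100% = reference activator wells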
MsrA inh = bovine MsrA enzyme inhibitors, primary screen, biochemical, absorbance, HTS; Methionine sulfoxide reductase A (Bos taurus); inhibition, % at 15.5 µM; purified bovine MsrA, absorbance read-out; 0.75% of 360,000 active; in the data active = inhibition above about 4.5%;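 also: 0% = vehicle wells with enzyme and 100% = reference inhibitor wells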
MsrA act = bovine MsrA enzyme activators, primary screen, biochemical, absorbance, HTS; purified bovine MsrA, absorbance read-out; activation, % at 10.6 µM; 0.3% of 360,000 active; AID 602163, 2012; Methionine sulfoxide reductase A (Bos taurus); in the data active = activation above about 7.5%;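 also: 0% = vehicle and 100% = reference activator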
ABCB6 inh 2 = ABCB6 transporter inhibitors, primary screen, K562-ABCB6 cells, flow cytometry, MLPCN library. ATP-binding cassette sub-family B member 6 (Homo sapiens), Q9NP58. fluorescence ratio to DMSO, % at 10 µM. K562-ABCB6 porphyrin accumulation, 1 h; hits give low values. AID 602162, 2011. 0.19% of 360,000 active;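 active = fluorescence ratio to DMSO below 75%, the collection mean minus 3 SD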;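 also: signal is porphyrin accumulated inside mitochondria; 100% equals median channel fluorescence of DMSO control wells; lower ratio means ABCB6 inhibition with less porphyrin fluorescence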
Target sequence (Q9NP58 whole entry, looked up): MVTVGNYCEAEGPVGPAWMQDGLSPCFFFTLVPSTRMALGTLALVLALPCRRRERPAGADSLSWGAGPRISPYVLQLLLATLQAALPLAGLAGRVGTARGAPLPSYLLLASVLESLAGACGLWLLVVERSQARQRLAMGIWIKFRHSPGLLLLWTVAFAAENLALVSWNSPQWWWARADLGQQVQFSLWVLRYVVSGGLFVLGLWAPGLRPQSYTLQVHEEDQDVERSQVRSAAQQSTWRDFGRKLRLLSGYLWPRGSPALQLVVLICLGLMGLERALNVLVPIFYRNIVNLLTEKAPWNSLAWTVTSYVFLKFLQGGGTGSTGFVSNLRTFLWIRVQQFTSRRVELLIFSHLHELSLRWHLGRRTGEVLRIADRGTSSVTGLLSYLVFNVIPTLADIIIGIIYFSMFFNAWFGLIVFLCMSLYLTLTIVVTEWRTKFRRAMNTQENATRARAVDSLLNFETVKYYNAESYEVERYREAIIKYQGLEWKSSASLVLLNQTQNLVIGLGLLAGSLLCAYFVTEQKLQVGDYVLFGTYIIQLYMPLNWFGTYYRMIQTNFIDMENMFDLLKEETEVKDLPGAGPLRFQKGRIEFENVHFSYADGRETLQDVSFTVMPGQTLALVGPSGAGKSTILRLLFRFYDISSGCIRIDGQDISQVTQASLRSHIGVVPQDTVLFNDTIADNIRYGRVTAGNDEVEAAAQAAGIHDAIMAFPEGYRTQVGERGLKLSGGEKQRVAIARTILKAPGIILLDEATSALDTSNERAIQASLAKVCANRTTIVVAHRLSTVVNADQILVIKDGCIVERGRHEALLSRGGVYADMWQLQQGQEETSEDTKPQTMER
* marks the source's active call; other numbers are inactive results. An excerpt weighted towards active compounds, which were near 2.1% of everything screened.

How did Cc1ccc(SCC(=O)Nc2nccs2)cc1 do in these assays?
SMARCA2 act: 7.8*; MsrA inh: -0.1; MsrA act: -7.1; ABCB6 inh 2: 89.0

Results for COc1cccc(N2CCN(CC(=O)NCc3cccc(OC)c3OC)CC2)c1 ?
SMARCA2 act: -5.7

What do the screens show for `CC(/C=C(\NC(=O)c1ccccc1)C(=O)N=Nc1c(O)[nH]c2ccc(C)cc12)=C\c1ccccc1`?
SMARCA2 act: 0.7; MsrA inh: 0.4; MsrA act: -8.3; ABCB6 inh 2: 73.0*

Results for CN[C@H]1C[C@H]2c3cc(-c4ccc5c(c4)OCO5)ccc3CCN2C[C@H]1[C@H](C)O ?
SMARCA2 act: -1.5

What do the screens show for `CN(C)c1nc(=NCc2cccs2)ss1`?
SMARCA2 act: 13.3*; MsrA inh: 1.6; MsrA act: 1.9; ABCB6 inh 2: 89.0

How did CCSc1nc(C2CC2)cc(-c2ccco2)c1C#N do in these assays?
SMARCA2 act: 1.0; MsrA inh: -0.3; MsrA act: -5.2; ABCB6 inh 2: 100.0

What do the screens show for `Oc1ccc2ccccc2c1C=Nc1ccc(N2CCOCC2)cc1`?
SMARCA2 act: 1.1; MsrA inh: 0.1

How did COC(=O)[C@]12C[C@H](CC(=O)NCC34CC5CC(CC(C5)C3)C4)C(=O)N(Cc3ccco3)C1=C[C@H](C(C)(C)C)O[C@@H]2C do in these assays?
SMARCA2 act: -0.5

How did Cc1ccccc1C(=O)Nc1ccc(C(=O)N/N=C/c2ccc(O)c(Br)c2)cc1 do in these assays?
SMARCA2 act: -2.1; MsrA inh: 4.6*; MsrA act: -4.4; ABCB6 inh 2: 105.0

How did O=C(Nc1nc2c(Cl)cccc2s1)C1CC1 do in these assays?
SMARCA2 act: -1.3; MsrA inh: 0.4; MsrA act: -3.3; ABCB6 inh 2: 104.0

What do the screens show for `COC(=O)[C@]12C[C@H](CC(=O)NCc3cccs3)C(=O)N(Cc3ccc(Cl)cc3Cl)C1=C[C@H](COCc1ccccc1)O[C@@H]2C`?
SMARCA2 act: -4.9

Results for CCSc1n[nH]c2nc3c(c(=O)n12)C1(CCCC1)Cc1ccccc1-3 ?
SMARCA2 act: -5.7; MsrA inh: 1.2; MsrA act: 1.1; ABCB6 inh 2: 107.0

How did Cn1nc(C(=O)Nc2nc3ccccc3[nH]2)c2ccccc2c1=O do in these assays?
SMARCA2 act: 16.4*; MsrA inh: 1.6; MsrA act: 0.7; ABCB6 inh 2: 105.0

Results for CC(=O)c1ccc(Nc2nc(C(C)N)cs2)cc1 (centres undefined) ?
SMARCA2 act: -1.8; MsrA inh: 4.6*; MsrA act: -5.7; ABCB6 inh 2: 87.0

Results for Cc1ccc[n+](-c2[nH]c(=O)sc2/C=N/N=C(\[O-])c2cccnc2)c1 ?
SMARCA2 act: -1.8; MsrA inh: 3.7; MsrA act: 3.3; ABCB6 inh 2: 92.0

What do the screens show for `CN1C=C/C(=C\c2cc[n+](C)c3ccccc23)c2ccccc21`?
SMARCA2 act: -9.3; MsrA inh: 48.2*; MsrA act: 5.0; ABCB6 inh 2: 99.0

Results for CCN(C(=O)CN1C(=O)S/C(=C\C=C\c2ccccc2)C1=O)C1CCS(=O)(=O)C1 (centres undefined) ?
SMARCA2 act: 0.8; MsrA inh: 4.6*; MsrA act: -6.3; ABCB6 inh 2: 94.0

How did COc1ccc2nc(N3C(=O)C(O)=C(C(=O)c4ccco4)C3c3ccc(C)o3)sc2c1 (centres undefined) do in these assays?
SMARCA2 act: 2.1; MsrA inh: 2.0; MsrA act: -9.6; ABCB6 inh 2: 112.0

Results for CC(=O)c1ccc(N2CCN(C(=O)c3ccc4c(=O)n(-c5ccccc5)c(=O)[nH]c4c3)CC2)cc1 ?
SMARCA2 act: -3.4; MsrA inh: 4.6*; MsrA act: -8.6; ABCB6 inh 2: 81.0

How did COC(=O)c1sc(=S)n(-c2cc(F)ccc2F)c1N do in these assays?
SMARCA2 act: -1.6; MsrA inh: 4.6*; MsrA act: -3.2; ABCB6 inh 2: 97.0

Results for CCN1CCN(CC(O)COc2ccc(Cl)cc2)CC1 (centres undefined) ?
SMARCA2 act: 3.8; MsrA inh: -0.1; MsrA act: -3.6; ABCB6 inh 2: 102.0

How did COc1ccc(CN2C(=O)CSCCC2(C)c2nnnn2-c2c(C)cccc2C)cc1 (centres undefined) do in these assays?
SMARCA2 act: -1.9

What do the screens show for `O=C(O)c1cccc(-n2sc3ccccc3c2=O)c1`?
SMARCA2 act: 2.3; MsrA inh: 1.6; MsrA act: 17.4*; ABCB6 inh 2: 103.0

Results for CC(=Nc1cccc(C)c1)c1sc2ccccc2c1O ?
SMARCA2 act: 7.9*; MsrA inh: 0.1; MsrA act: -1.0; ABCB6 inh 2: 85.0

What do the screens show for `CN(C(=O)CSc1n[nH]c(=O)[nH]c1=O)c1ccccc1`?
SMARCA2 act: -0.8; MsrA inh: 1.8; MsrA act: -8.2; ABCB6 inh 2: 90.0

How did Cc1cc(C(=O)OCCCN(C)C2CN(Cc3cn(Cc4ccccc4C(F)(F)F)nn3)S(=O)(=O)C2)no1 (centres undefined) do in these assays?
SMARCA2 act: -1.4
